# According to paper PMC5540273 (PLoS ONE, 2017):
# How the values were obtained:
# Details in all cases: concentration: 1 μM,replicates: in singlicate; n = 1
# [1] = tested on: PIP5K1A
# [2] = tested on: PIP5K1C
# [3] = tested on: PIP5K2B
# [4] = tested on: T1, PIP5K2C
# T1 construct: gene PIP4K2C
# [5] = tested on: T2, PKAC-alpha
# T2 construct: gene PRKACA
# [6] = tested on: T3, PKAC-beta
# T3 construct: gene PRKACB
# [7] = tested on: PKMYT1
# [8] = tested on: PKN1
# [9] = tested on: PKN2
# [10] = tested on: PLK1
# 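Note: KINOMEscan kinase panel screen.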
smiles,measurement,setting,value
CS(=O)(=O)Nc1ccc(-c2ccnc3[nH]ccc23)cc1 [GSK993273],%Inh,[1],57%
same,%Inh,[2],29%
same,%Inh,[3],55%
same,%Inh,[4],89%
same,%Inh,[5],84%
same,%Inh,[6],85%
same,%Inh,[7],0%
same,%Inh,[8],21%
same,%Inh,[9],18%
same,%Inh,[10],0%
CCOC(=O)N1CCC(n2cnc(-c3ccc(F)cc3)c2-c2ccnc(N)n2)CC1 [SB-219952],%Inh,[1],0%
same,%Inh,[2],32%
same,%Inh,[3],2%
same,%Inh,[4],94.4%
same,%Inh,[5],9%
same,%Inh,[6],36%
same,%Inh,[7],32%
same,%Inh,[8],0%
same,%Inh,[9],8%
same,%Inh,[10],23%
NC(=O)Nc1sc(-c2ccc(F)cc2)cc1C(N)=O [GW789449],%Inh,[1],93.9%
same,%Inh,[2],65%
same,%Inh,[3],87%
same,%Inh,[4],28%
same,%Inh,[5],0%
same,%Inh,[6],26%
same,%Inh,[7],0%
same,%Inh,[8],7%
same,%Inh,[9],54%
same,%Inh,[10],37%
COc1cc2c(Nc3ccc(NC(=O)c4ccccc4)cc3)ncnc2cc1OCCCN1CCOCC1 [GSK301329],%Inh,[1],0%
same,%Inh,[2],27%
same,%Inh,[3],14%
same,%Inh,[4],0%
same,%Inh,[5],3%
same,%Inh,[6],14%
same,%Inh,[7],1%
same,%Inh,[8],0%
same,%Inh,[9],0%
same,%Inh,[10],0%
O=C(Nc1cccc(Oc2ccc3nccn3n2)c1)Nc1cccc(C(F)(F)F)c1,%Inh,[1],6%
same,%Inh,[2],37%
same,%Inh,[3],14%
same,%Inh,[4],35%
same,%Inh,[5],66%
same,%Inh,[6],63%
same,%Inh,[7],0%
same,%Inh,[8],0%
same,%Inh,[9],31%
same,%Inh,[10],38%
Cc1n[nH]c2cc(Nc3ccnc(Nc4cccc(CN5CCOCC5)c4)n3)ccc12 [GW682569],%Inh,[1],57%
same,%Inh,[2],70%
same,%Inh,[3],33%
same,%Inh,[4],71%
same,%Inh,[5],0%
same,%Inh,[6],0%
same,%Inh,[7],0%
same,%Inh,[8],46%
same,%Inh,[9],0%
same,%Inh,[10],0%
Cn1ccc2ncnc(Oc3ccc(NC(=O)Nc4cnn(C(C)(C)C)c4)c(Cl)c3)c21,%Inh,[1],17%
same,%Inh,[2],3%
same,%Inh,[3],100%
same,%Inh,[4],0%
same,%Inh,[5],0%
same,%Inh,[6],3%
same,%Inh,[7],0%
same,%Inh,[8],0%
same,%Inh,[9],3%
same,%Inh,[10],0%
